58 sequences from the supplement of paper PMC11417369 can be followed below.

± gives the standard deviation of the averaged measurements. Over roughly 25,000 sequences, “ln(normalized median fluorescence intensity)” has its median near 10; the highest 2% begin near 12. This excerpt belongs to a sample that is enriched for the highest values.

The assay deals with PfAP2-G AP2 domain (GST-tagged). The assay is described as follows: gcPBM binding intensity (ln(normalized median fluorescence intensity)); higher = stronger DNA binding. An outline of the steps:
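Binding of GST-tagged P. falciparum DNA-binding domains, expressed in E. coli and used at about 25 μg on average, was carried out for 1 h in 1× PBS containing 1% milk, 0.2 mg/ml BSA, 0.5% salmon testes DNA and 0.03% Triton X-100. The target was an Agilent 4 × 180k array of primer-extended double-stranded 36-bp intergenic genomic probes plus negative controls, read with Alexa488 anti-GST antibody at 488 nm. Binding intensity is the highest Masliner-normalised natural-log median intensity across replicate spots of either probe orientation.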
Turning to “TTTATATATTTTAGGAGTACATTAAATTATACCTTA [XGTACX_site5600]”, the “gcPBM binding intensity (ln)” value was determined as 11.5 ± 0.89.

For “TTATAGTAATAATAATGTACATTTATACACATATAT [XGTACX_site1965]”, the “gcPBM binding intensity (ln)” value worked out at 10.9 ± 0.47.

Take “AATTTTTGTATTTTTAGTACTTAATTTCAAAATAAC [XGTACX_site4234]”: the “gcPBM binding intensity (ln)” value was 11.2 ± 0.6. For “TAAACACATTATATATGTACATAATAAAAAAAAAAA [XGTACX_site7907]”, the “gcPBM binding intensity (ln)” value turned out to be 11.2 ± 0.83. With “AATATCTAAAATGTGTGTACATAATATTTTTAATAT [XGTACX_site3831]”, the “gcPBM binding intensity (ln)” value stood at 11.7 ± 1.1. The result for “GATGATAAAATATGTACACACAGTTTATACATTTTG [CACACA_site4055]” reads 11.3 ± 0.76. The result for “GTACAAATGTTGTGTATATATACACACATACATATA [XGTACX_negctrl_site276]” reads 10.9 ± 0.46; that for “TGTATATACATAAAGTGTACGTATATTTATATATAT [XGTACX_site4320]”, 11.6 ± 0.98.

As to “ATCTGACAAAAGTGTACACATATATATATATATATA [CACACA_site4814]”, the “gcPBM binding intensity (ln)” value turned out to be 11.7 ± 1.2. As for “CATACATTTAAAAAGTGTACGTATATGAAAAAAGGA [XGTACX_site6512]”, the figure is 11.7 ± 1.1; as for “TATAAGCTAAGTTGTTGTACAAAAAGGAAAAGTATA [XGTACX_site3741]”, 11.1 ± 0.59.

Take “ATATAAAATAAATAAGTGCAGATAAATTTATGTGAC [GTGCAC_site9504]”: the “gcPBM binding intensity (ln)” value was found to be 10.25 ± 0.057. As for “ATTTTTTTACAAAAATGTACACATGAAATATGTAAT [XGTACX_site1372]”, the figure is 11.3 ± 0.69; as for “AAAAAATAATTGAAGTGTACGTACAATGATTTTACT [XGTACX_site7663]”, 11.8 ± 1.1.

Regarding “TATTTTATATAAAGGTGTACTTATACAAAAATATAT [XGTACX_site7435]”, the “gcPBM binding intensity (ln)” value came to 11.5 ± 0.88. The result for “ATATATATTTTATATTGTACTTATTATTTTTAGGGC [XGTACX_site723]” reads 11.4 ± 0.81; that for “ATATAAGATTTAAGAAGTACAATTATACAGTAGATC [XGTACX_site7501]”, 11.4 ± 0.88.

For “ATATGAAAGGTGTACACACGCACACCCAAAAAAATA [CACACA_site2911]”, the “gcPBM binding intensity (ln)” value was 11.7 ± 0.95. As for “AATTTGTTAATATTTTGTACACATAATATAAAAACA [XGTACX_site2224]”, the figure is 11.3 ± 0.89. As for “ATAATATGAAGAAGCACACTCAATTAAATACAGATA [CACACA_site4690]”, the figure is 9.97 ± 0.071; as for “ACAAAATGTAGAAAATGTACAAAATTAACAAAAGAA [XGTACX_site5019]”, 10.7 ± 0.3. The result for “CTTCTTGTAAAATTTGCATGTAATTAAAAGAGAATG [TGCATGCA_site484]” reads 10.2 ± 0.3; that for “TACAAAAAATTATGGAGTACATATATAATATACAAT [XGTACX_site1004]”, 11.5 ± 0.88. On to “GCACTCGTAAAAAGCACACATATAAAAACATTTATA [CACACA_site322]”, for which the “gcPBM binding intensity (ln)” value came out at 10.2 ± 0.26.

Consider “TAAAATTTTGTTTGTTGTACTTATTTTCGTGTCAAC [XGTACX_site8277]”, for which the “gcPBM binding intensity (ln)” value was determined as 11.6 ± 1. On to “TTTTTTTTTTTTTTTTGTACTTATAAAAAATTTTTT [XGTACX_site1249]”, for which the “gcPBM binding intensity (ln)” value is 11.1 ± 0.88.

Take “AAATAAAATTTTTGTTGTACTTATTTTTAGTATACT [XGTACX_site4254]”: the “gcPBM binding intensity (ln)” value worked out at 11.5 ± 0.81. As for “GATAACAATATGTGTACACATTTATATCTCCACATA [CACACA_site5442]”, the figure is 11.7 ± 0.83; as for “TATATAATATATATATGTACACATATACATTTTTAT [XGTACX_site2832]”, 11.5 ± 0.97; as for “AAAATATTTAATAGAAGTACACATGTATATATACAT [XGTACX_site8942]”, 11.6 ± 1.2.

“GAAAAAAGAAAAAAAAGTACACACATGTATATTAAT [XGTACX_site5265]”: the “gcPBM binding intensity (ln)” value came out at 11.5 ± 0.91. The result for “TACATATTTTTTATGTGTACATATTTTTTATGTGTG [XGTACX_site444]” reads 11.5 ± 0.68. The result for “AAAATAATATATGTATGTACATATACACATATAGAA [XGTACX_site2218]” reads 11.1 ± 0.59; that for “ATAACATACATAACAACACACAATATTTATATGTAT [CACACA_site210]”, 9.85.

For “ATATATATACTGTGTACACACATATGTATTTATATA [CACACA_site4600]”, the “gcPBM binding intensity (ln)” value was 11.6 ± 0.78. As for “ATTTATTTTCTGTGTACACATATGTTGGGTATTTTA [CACACA_site5902]”, the figure is 11.7 ± 0.96; as for “TACATATTTTTTATGTGTACATATTTTTTATGTGTA [XGTACX_site443]”, 11.4 ± 0.76. As for “TATATTTATTTTCTGTGTACACATATGTTGTGTATT [XGTACX_site7640]”, the figure is 11.6 ± 1.

As to “CAACATATGCATATGTGTACATATTTTATTTTCAAC [XGTACX_site2237]”, the “gcPBM binding intensity (ln)” value came out at 11.7 ± 1.1.

Regarding “GAATGTCTAATTTTGATGCACACTTTTGTGCAATTA [CACACA_site2902]”, the “gcPBM binding intensity (ln)” value amounted to 10.2 ± 0.24. As for “AAAAAAAAAAAAAAAACACACATATATGTATATATA [CACACA_site3276]”, the figure is 10 ± 0.27; as for “AAGAAAAAAGGGGACAAGGCATATCTATATATACAT [TGCATGCA_negctrl_site172]”, 10.7 ± 0.52; as for “TTATAATTAAGATATAATCAATAATAACAAATGAAC [CACACA_negctrl_site1690]”, 9.84 ± 0.014. The result for “AAACCGAATTTACATGAATGTAAATTATGTTGTTTT [CACACA_negctrl_site1834]” reads 9.53 ± 0.13; that for “TTTGCTTCCAAAAGTCGTACAAAAAATATTAAATAT [XGTACX_site4171]”, 11.6 ± 0.9. As for “AATGAAGACTTTTTTACACACTTCATATCTTATAGA [CACACA_site7046]”, the figure is 9.99 ± 0.028; as for “ATGTGATATAAGTACACACACATATGTATTTATAAC [CACACA_site6942]”, 11.5 ± 0.8. Turning to “TTTGATTTTAATGTGTGTACACATTTATTTATATAA [XGTACX_site4806]”, the “gcPBM binding intensity (ln)” value came out at 11.8 ± 1.2. The result for “AAATTACCCTTGTGTACACATATATTATCTGTATTA [CACACA_site4514]” reads 12 ± 1.4; that for “GTATGTATATTTATCTGTACATATTTATGTATTCTT [XGTACX_site2112]”, 11.2 ± 0.64; that for “CAAAAATTACCCTTGTGTACACATATATTATATGTA [XGTACX_site1124]”, 11.6 ± 0.91.

Take “TATTTCTGATTATTTTGTACACATTATATATAATGC [XGTACX_site6990]”: the “gcPBM binding intensity (ln)” value was 11.2 ± 0.83. For the sequence “TATCTGTATATGTGTACACATATTCTTAACTCACGC [CACACA_site4255]”, the “gcPBM binding intensity (ln)” value was found to be 11.7 ± 1. The result for “ATGTGATATAAGTACACACACATATGTATATAGAAT [CACACA_site1823]” reads 11.5 ± 1.1. As for “AAAAATTACCCTTGTGTACACATATATTATCTGTAT [CACACA_site4513]”, the figure is 11.6 ± 0.95; as for “GTATATATGTATATGTGTACACATATTCTTAACTCA [XGTACX_site309]”, 11.6 ± 0.89. Turning to “TTTGTGTATATATAATGTACATTATATTTTTATTAT [XGTACX_site6506]”, the “gcPBM binding intensity (ln)” value is 10.9 ± 0.53. As for “ATGTGATAGAAGTACACACACATATGTATTTATAAT [CACACA_site5075]”, the figure is 11.7 ± 1.1.
